The sequences below were run on VDR:RXRa (NR concentration 270 nM, RXRa partner concentration 90 nM) (assay: PBM binding z-score (relative to random genomic background probes); higher = stronger binding; sequences stand for … in GC…GCGATTGACAGCGTAGAATGAAGG).
Description: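 Protein-binding microarray (Agilent 4x180K custom design, double-stranded 60-nt probes: 5' GC cap, 34-nt variable region, 24-nt constant primer region; full probe sequence given). Purified or IVT nuclear receptor:RXRα heterodimers (3:1 NR:RXRα, mostly 270:90 nM) or homodimers were incubated for 1 h in PBS with 2% milk and no ligand, then detected with Alexa488 antibodies. Fluorescence from o1-orientation probes (~5 replicates averaged) was converted to z-scores against 500 random hg19 background probes. Variable regions are seed direct-repeat (DR0–DR5) sites, all their single-nucleotide variants and half-site ablations.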
With ATATGTAGGTTACAGCCGGGTCATTCAGGCTATG the PBM binding z-score was 4.1.
GCAGACAGTTGAAACGCAGGTAACTCAGGGTGGC was tested, and the PBM binding z-score was -0.517.
Sequence TCATATAGGTAATACAGGTGAAACTCGGCATCTA has a PBM binding z-score of 1.37.
In the case of CCTATGAGTTGACCATAAGGGCAACCGAAGCTCG, the PBM binding z-score is reported as 0.81.
Sequence CCTAGCTGGTCAGGAGGTCACACACCGGATATGA has a PBM binding z-score of 3.73.
AGAATGAAGTTATACGTAGATCAGGGAAGAAAGT showed a PBM binding z-score of -0.299.
ATCTCAAGGTAAAGTTCAGTGAAAGATCGATAGA gave a PBM binding z-score of 1.8.
Sequence AGAATGAGGTTACCAAAGAACAGGGAAACGCTTG has a PBM binding z-score of 1.17.
For CCAGACAGGTGTGAAGGTAACTCAGCCTCGATTA, the PBM binding z-score was -0.322.
With TCATATAAGTAAATGCTAGGTGAAAGTCCGATCT the PBM binding z-score was 0.889.
Work on CCGACTGGGCCAAGGTTACCATAACGCACAGCCA yielded a PBM binding z-score of -0.185.
Work on GCTATTAGTTGAAAGGGCCACCGAATGATTCTCG yielded a PBM binding z-score of -0.0971.
ATTTCTAGGTAAGACTCAGTTCAGTGAAGAACGC gave a PBM binding z-score of 1.6.
TCTCGGAGGACACGAAAGGACAGAGCTCGACATC was tested, and the PBM binding z-score was -0.146.
For CCGACTGGGGCAGAAAGGTTACCATTCCATCCGG, the PBM binding z-score was 0.567.
CAAACTAGGTCAACGTCAAAGTCGGTTTGTGCCA showed a PBM binding z-score of 1.83.
For ATCTTTAGGTAAAGATAGTTCAGTGAATGCAAAT, the PBM binding z-score was 0.897.
In the case of CCTACTGGCCCAAGGTCATTGATCAGTCAAAGCA, the PBM binding z-score is reported as 3.26.
TGAATGAGGTTAAAGATCAGGGAGCGTGGCGTCG was tested, and the PBM binding z-score was 1.74.
For CCCAGTAGGTTATGGGGCATTCAGGCAACGGTGA, the PBM binding z-score was 0.00537.
For GCGACTGCGGCAAAGCAGGTTACCATAAGGTTGG, the PBM binding z-score was -0.392.
TCAAGTAGGTTAGGGGCATTCAGAATGGCGTCGA gave a PBM binding z-score of 1.05.
In the case of CGGACTAGGTCATTGACAGGACAGTGAATAGTAA, the PBM binding z-score is reported as 2.
GCTATTAGTTGAAAGGGCAACCGCATGATTCTCG showed a PBM binding z-score of 0.504.
With CAAACTAGGTCAAACGTCAAAGTCGAGCCAACCA the PBM binding z-score was 2.41.
For ATCACTAGGTAAAAGTTCAGTGAATCCCGAGGAT, the PBM binding z-score was 1.34.
For GCAGCTAGGTCAACTGATGGTCAGCTAAAGCTCG, the PBM binding z-score was 1.19.
CCTACTGGGCCAAAAAGGGCATTGATGCCGATAA showed a PBM binding z-score of 1.01.
With GCTAGTTGGTAAGTAAAAGGTCACACACCGGTCG the PBM binding z-score was 3.82.
Work on GCTCGGAGGACAAGGGCAGAGCTTTGTCCGTAGA yielded a PBM binding z-score of -0.692.
Work on CCGACTGGGGCATAAGGTTACCCTAAGCCAGCCC yielded a PBM binding z-score of 0.27.
In the case of ACTAGCAGGCCAAGGGTCGCTCAAGATTAGTCCG, the PBM binding z-score is reported as 0.00609.
For AGAATAAGGTTATACGTAGATCAGGGAAGAAAGT, the PBM binding z-score was 1.04.
TCTTGTAGATCTATAGAGGTTAAGAAAGTGCGCT showed a PBM binding z-score of 1.65.
Sequence CAAACTAGGGCAAGAGGTCAAAGTCCGCTTCCCG has a PBM binding z-score of 5.08.
With CAAACTAGGTCACGCAAGGTCAAAGTCGAATGAC the PBM binding z-score was 6.9.
For ATCTCTAGGTAAAGATCGTTCAGTGAATGCAAAT, the PBM binding z-score was 0.221.
TATACAGGTTCAAAGGCCAGAGTACGAATGTCGA was tested, and the PBM binding z-score was 3.76.
For GCTAGTAGTTGAAAGGGCAACCGAATGATTCTCG, the PBM binding z-score was 0.183.
Sequence TGTCAAAGTTCAAGGGTAACGTAAGTATCCACAC has a PBM binding z-score of 4.26.

Source: the supplement of paper PMC6555819
